Source: PubChem BioAssay (NCATS)
Several values for one entry are separate records, joined by “and”; a condition that tells them apart may be missing. Identical values can stand only once. Inconclusive results are not listed. Where a call stands in place of a potency, no number is given. Activity calls are given as the source filed them. Calls come from the whole dose curve; as a rule, active = well fitted cell-killing curve with a large enough effect; inconclusive = small, poorly fitted or top-dose-only effect; inactive = flat fitted curve, though single readings scatter.

Test: qHTS of pediatric cancer cell lines to identify multiple opportunities for drug repurposing: Primary screen for RD cells (AID 1347104); note: nearly all actives have a fitted effect of over 55% in size
Conditions: RD rhabdomyosarcoma viability, CellTiter-Glo luminescence, 48 h; series mostly up to 46 µM
From the text: Drug repurposing or repositioning has been offered as a strategy for drug development in oncology programs. This approach has special potential for childhood cancers and other rare or orphan diseases, where the expected return on new drug development has been a disincentive to pharmaceuticals. […] In this project we exploit the poly-pharmacology of drugs to discover new indications via phenotypic screening of a panel of 19 well-characterized cell lines derived from solid tumors seen in children and adolescents. The goal is to identify approved drugs with previously unrecognized anticancer properties that has the potential to reveal new mechanisms and biological processes involved in carcinogenesis or drug resistance. We employed a titration-based paradigm (quantitative high-throughput screening or qHTS), where all compounds were tested at multiple concentrations for their effect on cell viability. Concentration-response curves (CRCs) were derived directly from the primary screen, and both potency and efficacy values were used to identify compounds with robust bioactivity profiles. We screened the NIH Chemical Genomics Center (NCGC) Pharmaceutical Collection (NPC) and Mechanism Interrogation Plate (MIPE) small molecule collections of approved and investigational compounds against these cell lines; and measured metabolically active cells after 48 hours of compound treatment as a proxy for cell viability. […] Assay Submitter: Nathalia J. Martinez, National Center for Advancing Translational Sciences, National Institutes of Health, Rockville, MD, USA; email: natalia.martinez@nih.gov Shen, M et al. Quantitative high-throughput phenotypic screening of pediatric cancer cell lines identifies multiple opportunities for drug repurposing. Oncotarget 2017 Dec 19;9(4):4758-4772. PMID 29435139.
The cells were obtained from University of North Carolina (UNC), Pediatric Preclinical Testing Program (PPT), and Coriell Institute (CI). qHTS cell viability assay: Cells were assayed in growth media at a density of 500-1,000 cells/well. Five microliters of cells were dispensed into 1,536-well, white, solid-bottom, TC-treated plates (Greiner Bio One) using a multidrop dispenser and incubated at 37 degrees C, 5% CO2, under a humidified atmosphere for 5 hours. Twenty-three nanoliters of compounds and controls (neutral control DMSO or positive control bortezomib at final concentration of 2.3 µM) were subsequently transferred by Kalypsys pintool. For primary screens, the MIPE collection was tested at 11-point dilutions (final concentrations range from 0.78 nM to 46 µM) and the NPC collection at 8-point dilutions (final concentrations range from 0.59 nM to 46 µM). Compounds tested in follow-up screens were assayed at 11-point dilutions. Cells were incubated for 48 hours, followed by addition of 3 µL of CellTiter-Glo (Promega). After a 15 min incubation at room temperature, samples were analyzed for luminescence intensity using a ViewLux High-throughput CCD imager equipped with clear filters.
Potency is the fitted concentration of half-maximal effect.

Row | Compound | Potency
1 | COc1ccc(-c2ccc3cc(C(=O)O)ccc3c2)cc1C12CC3CC(CC(C3)C1)C2 | inactive
2 | COc1cc(NS(=O)(=O)c2ccc(N)cc2)nc(OC)n1 | inactive
3 | C[C@@H]1CN(c2c(F)c(N)c3c(=O)c(C(=O)O)cn(C4CC4)c3c2F)C[C@H](C)N1 | inactive
4 | CC1(C)[C@H](C(=O)O)N2C(=O)C[C@H]2S1(=O)=O | inactive
5 | O=C(O)C1CCCN(CCC=C(c2ccccc2)c2ccccc2)C1 (stereo not given) | inactive
6 | COc1nc(N)nc2c1ncn2[C@@H]1O[C@H](CO)[C@@H](O)[C@@H]1O | inactive
7 | CO[C@@]12[C@H](COC(N)=O)C3=C(C(=O)C(C)=C(N)C3=O)N1C[C@@H]1N[C@@H]12 | 18.8 µM (active) and 18.7 µM (active)
8 | CCn1cc(C(=O)O)c(=O)c2cc(F)c(N3CCN(C)CC3)cc21 | inactive
9 | CN(C)c1ccc(C(=C2C=CC(=[N+](C)C)C=C2)c2ccc(N(C)C)cc2)cc1 | 1.88 µM (active) and 662 nM (active)
10 | CC[C@H](C)C(=O)O[C@H]1C[C@@H](C)C=C2C=C[C@H](C)[C@H](CC[C@@H]3C[C@@H](O)CC(=O)O3)[C@H]21 | inactive
11 | CC(=O)[C@H]1CC[C@H]2[C@@H]3CC=C4C[C@@H](O)CC[C@]4(C)[C@H]3CC[C@]12C | inactive
12 | CC(C)C1CCC(C(=O)N[C@H](Cc2ccccc2)C(=O)O)CC1 (stereo not given in full) | inactive
13 | Nc1[nH]c(=O)ncc1F | inactive
14 | CNCC[C@H](Oc1cccc2ccccc12)c1cccs1 | 26.6 µM (active) and 4.69 µM (active)
15 | NS(=O)(=O)c1cc2c(cc1Cl)NC(C(Cl)Cl)NS2(=O)=O (stereo not given) | inactive
16 | Cc1cc(NS(=O)(=O)c2ccc(N)cc2)no1 | inactive
17 | O=C(N[C@H](CO)[C@H](O)c1ccc([N+](=O)[O-])cc1)C(Cl)Cl | inactive
18 | CN(CCOc1ccc(CC2SC(=O)NC2=O)cc1)c1ccccn1 (stereo not given) | inactive
19 | Nc1nc(F)nc2c1ncn2[C@@H]1O[C@H](CO)[C@@H](O)[C@@H]1O | 833 nM (active)
20 | CCN(C)C(=O)Oc1cccc([C@H](C)N(C)C)c1 | inactive

Row | Compound | Potency
21 | CCc1cc(C(N)=S)ccn1 | inactive
22 | CCN1CCCC1CNC(=O)c1cc(S(N)(=O)=O)ccc1OC (stereo not given) | inactive
23 | CNC(=O)c1cc(Oc2ccc(NC(=O)Nc3ccc(Cl)c(C(F)(F)F)c3)cc2)ccn1 | 18.7 µM (active) and 23.7 µM (active)
24 | Cn1c(=O)c2c(ncn2CC(O)CO)n(C)c1=O (stereo not given) | inactive
25 | COc1ccccc1OCC(O)COC(N)=O (stereo not given) | inactive
26 | CCC(=O)O[C@]1(C(=O)CCl)[C@@H](C)C[C@H]2[C@@H]3CCC4=CC(=O)C=C[C@]4(C)[C@@]3(F)[C@@H](O)C[C@@]21C | inactive
27 | CCCCOc1ccc(CC(=O)NO)cc1 | 15 µM (active) and 26.4 µM (active)
28 | COc1ncnc(NS(=O)(=O)c2ccc(N)cc2)c1OC | inactive
29 | OC(Cn1cncn1)(Cn1cncn1)c1ccc(F)cc1F | inactive
30 | O=C(NCC1CN(c2ccc(N3CCOCC3=O)cc2)C(=O)O1)c1ccc(Cl)s1 (stereo not given) | inactive
31 | COC(c1ccccc1)(c1ccccc1)[C@H](Oc1nc(C)cc(C)n1)C(=O)O | inactive
32 | COc1cc([C@@H]2c3cc4c(cc3[C@H](O)[C@H]3COC(=O)[C@H]23)OCO4)cc(OC)c1OC | inactive
33 | CN(Cc1cc(Br)cc(Br)c1N)C1CCCCC1 | inactive
34 | Cc1onc(-c2ccccc2Cl)c1C(=O)N[C@@H]1C(=O)N2[C@@H]1SC(C)(C)[C@@H]2C(=O)O | inactive
35 | C#CCN[C@@H]1CCc2ccccc21 | inactive
36 | CC(C)C[C@H](NC(=O)[C@H](CCc1ccccc1)NC(=O)CN1CCOCC1)C(=O)N[C@@H](Cc1ccccc1)C(=O)N[C@@H](CC(C)C)C(=O)[C@@]1(C)CO1 | 23.7 nM (active) and 41.8 nM (active)
37 | COc1c(N2CCNC(C)C2)c(F)cc2c(=O)c(C(=O)O)cn(C3CC3)c12 (stereo not given) | inactive
38 | COCCCOc1cc(C[C@@H](C[C@H](N)[C@@H](O)C[C@H](C(=O)NCC(C)(C)C(N)=O)C(C)C)C(C)C)ccc1OC | inactive
39 | CCn1cc(C(=O)O)c(=O)c2cc(F)c(N3CCNCC3)nc21 | inactive
40 | CNS(=O)(=O)Cc1ccc2[nH]cc(CCN(C)C)c2c1 | inactive
